From PubChem BioAssay
An excerpt weighted towards active compounds, which were near 2.4% of everything screened.
D2 antag: antagonists of human D2 dopamine receptor; AID 485344; inhibition, % at 10 µM; HEK293 TREx D2 cells, calcium flux, dopamine EC80; P14416; 2% of 340,000 active; in the data active = inhibition above about 30%; inactive = below that, where a call was filed
Target sequence (P14416 whole entry, looked up): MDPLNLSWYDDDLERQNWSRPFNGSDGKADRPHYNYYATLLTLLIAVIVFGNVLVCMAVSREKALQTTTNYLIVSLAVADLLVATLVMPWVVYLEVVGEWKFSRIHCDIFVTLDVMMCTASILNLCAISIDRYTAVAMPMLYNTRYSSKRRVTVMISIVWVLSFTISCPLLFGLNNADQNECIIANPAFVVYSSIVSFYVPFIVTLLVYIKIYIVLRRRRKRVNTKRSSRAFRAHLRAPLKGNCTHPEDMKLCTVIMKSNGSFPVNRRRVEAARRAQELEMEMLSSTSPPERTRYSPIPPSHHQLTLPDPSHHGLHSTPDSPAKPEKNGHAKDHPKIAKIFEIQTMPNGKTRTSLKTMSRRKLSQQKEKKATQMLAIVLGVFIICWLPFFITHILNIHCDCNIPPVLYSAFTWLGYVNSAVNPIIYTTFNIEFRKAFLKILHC
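In this primary screen, negative modulation is detected by tracking calcium flux after an EC80 dopamine challenge in inducible HEK293 T-REx D2 cells preexposed to test compound for 180 s.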
D2 PAM-1: D2 dopamine receptor (human) potentiation. P14416. HEK293 T-REx D2, calcium flux, EC20 dopamine potentiation. potentiation, % at 10 µM. 0.34% of 340,000 active. AID 485347;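 active = potentiation over 3 SD above the plate norm, cut at about 30% in these data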
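Potentiation of an EC20 dopamine calcium response is measured in a force-coupled, tetracycline-inducible Hek293 Trex D2 line. Compound-only kinetic reads over 180 s flag agonists before dopamine addition.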
D2 ag-1: agonists of human D2 dopamine receptor; P14416; HEK293 T-REx D2 cells, calcium flux agonist mode; activation, % at 2 µM; 0.53% of 340,000 active; AID 485358;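 active = activation over 3 SD above normal in the single-dose calcium agonist read, cut at about 30% in these data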
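Tetracycline-induced HEK293 T-REx cells with force-coupled D2 receptor, plated overnight at 30 C, loaded with no-wash calcium dye. After a 10 s baseline, compound was pin-added and calcium flux read kinetically for 180 s; calcium rises flagged agonists.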
D2 ag-2: activates the human D2 dopamine receptor | P14416 | DiscoveRx PathHunter D2 beta-arrestin, luminescence, 90 min; 100% = 57 uM dopamine signal | activation, % (concentration not given with the values) | 0.084% of 360,000 active; in the data active = activation above about 40%; inconclusive = between about 15% and that limit
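Agonist mode: compounds alone added to overnight-plated D2 PathHunter cells for 90 min at 37 C, with 57 uM final dopamine (EC100) defining full response. Beta-arrestin recruitment detected by chemiluminescent reagent, read after 1 h at ambient temperature.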
D2 PAM-2: potentiates the human D2 dopamine receptor allosterically | P14416 | DiscoveRx D2 beta-arrestin cells, luminescence, 90 min; 100% = 57 uM dopamine signal | potentiation, % (concentration not given with the values) | 0.23% of 360,000 active | AID 624464; in the data active = potentiation above about 50%; inconclusive = mostly about 30% to 49%
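PathHunter D2 cells, attached overnight at 37 deg C, received compound in DMSO plus dopamine at EC20 (50 nM final) for 90 min at 37 deg C. Beta-arrestin recruitment was read as luminescence after 1 h with detection reagent at ambient temperature.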
Each line names hits and unclear results; the compound was inactive in the other large screens.

CCOc1cc(CNc2ccc(O)cc2)ccc1OCc1ccc(Cl)cc1Cl	D2 ag-2 44, D2 PAM-2 96
CON(C)S(=O)(=O)c1cccc(C(=O)Nc2ccc(S(=O)(=O)NC3=NCCCCC3)cc2)c1	D2 antag 33
CN(CC(=O)Nc1cccc(F)c1)C(=O)c1cc([N+](=O)[O-])ccc1N1CCCCC1	D2 antag 41.6
CC(=O)N(C)c1ccc(OCC(O)Cn2c(C)nc3ccccc32)cc1 (stereo unspecified)	D2 PAM-1 31
CC1C/C(=N/O)C(C)CN1 (stereo unspecified)	D2 PAM-1 31.0
COc1cc(OC)c(NC(=O)C(CC(C)C)N2Cc3ccccc3C2=O)cc1Cl (stereo unspecified)	none (no result: D2 antag, D2 ag-2, D2 PAM-2)
CC(C)=C1C2CCC1C(C(=O)NCCc1ccccc1)C2C(=O)O (stereo unspecified)	D2 ag-1 39
COc1ccc(/C=N/NC(=O)CNC(=O)/C=C/c2ccccc2OC)cc1	none
CC1CCN(CCCCOc2ccccc2Br)CC1	D2 antag 91
C[C@H](CCC(=O)O)[C@H]1CC[C@H]2[C@@H]3CC[C@@H]4C[C@H](O)CC[C@]4(C)[C@H]3CC[C@]12C	none
CCOC(=O)C1CCCN(C(=O)c2cn(CC)c3ccc(S(=O)(=O)N(C)C)cc3c2=O)C1 (stereo unspecified)	D2 antag 35
CC(C)(C)C(=O)Cn1c(=O)n(CCCCCC(=O)NCc2ccc3c(c2)OCO3)c(=O)c2sccc21	none (no result: D2 antag, D2 ag-2, D2 PAM-2)
COc1ccc(C)c(NC(=O)NCCc2cnc[nH]2)c1	D2 antag 38
COc1cccc(CCNC(=O)c2cnc3sc(N4CCCC4)nn3c2=O)c1	none (no result: D2 antag, D2 ag-2, D2 PAM-2)
Cc1cc(Br)ccc1OCCn1ccnc1	D2 ag-2 70.5
Cc1ccc(S(=O)(=O)c2nc(-c3cccs3)oc2SCC(=O)Nc2cc(C)cc(C)c2)cc1	none (no result: D2 antag, D2 ag-2, D2 PAM-2)
Cc1ccc(C(=O)Nc2cc(Cl)ccc2N2CCCCC2)s1	D2 antag 32
Cc1ccc(Cl)c(OCCCN(C)Cc2ccccc2)c1	D2 antag 63
CCOc1ccc(-n2c(=O)c3c(C)c(C)sc3n(CC(=O)NCCc3ccccc3)c2=O)cc1	none (no result: D2 antag, D2 ag-1, D2 ag-2, D2 PAM-2)
CCOc1ccc(N2CC(NC(=O)c3ccc(Cl)cc3)CC2=O)cc1 (stereo unspecified)	none (no result: D2 antag, D2 ag-2, D2 PAM-2)
CN(C)c1ccc(C(=O)NCc2ccc3c(c2)CCN3C(=O)c2ccccc2)cc1	none (no result: D2 antag, D2 ag-2, D2 PAM-2)
Cc1cc(C)cc(NC(=O)Nc2c[nH]c(=O)[nH]c2=O)c1	none (no result: D2 antag, D2 ag-2, D2 PAM-2)
Cc1ccc(S(=O)(=O)N2CCC(c3nnc(-c4cccc(C)c4)o3)CC2)cc1	none (no result: D2 antag, D2 ag-2, D2 PAM-2)
CC(NC(=O)Cn1cccc1C(=O)c1ccccc1)c1ccc2c(c1)OCCO2 (stereo unspecified)	D2 PAM-1 34
CC(=O)c1cccc(NS(=O)(=O)c2ccc(N/C=C/C(=O)c3ccc(F)cc3)cc2)c1	none (no result: D2 antag, D2 PAM-1, D2 ag-1)
COc1ccccc1NC(=O)C1=C(C)Nc2c(C(=O)Nc3ccc(F)cc3)cnn2C1c1ccc(Cl)cc1 (stereo unspecified)	none (no result: D2 antag, D2 ag-2, D2 PAM-2)
CC1CCCN(C(=O)Cn2c(=O)n(CC3CCC(C(=O)NC(C)C)CC3)c(=O)c3sccc32)C1 (stereo unspecified)	none (no result: D2 antag, D2 ag-2, D2 PAM-2)
N#Cc1c(-c2ccco2)nc(SCc2ccc(F)cc2)[nH]c1=O	none
Cc1ccc(N2CCN(CC(O)COc3cccc4ccccc34)CC2)cc1 (stereo unspecified)	none
COc1cc(Cl)c(C)cc1Nc1nc2ccccc2c2nnc(C)n12	none (no result: D2 antag, D2 ag-2, D2 PAM-2)
COc1ccc(S(=O)(=O)N2CCC(NC(=O)OCc3c(Cl)cccc3Cl)CC2)cc1	D2 antag 35
CCC(C(=O)Nc1cc(-c2nc3cccnc3s2)ccc1C)c1ccccc1 (stereo unspecified)	none (no result: D2 antag, D2 ag-2, D2 PAM-2)
Cc1ccc(/C=C\c2nccc3c2[nH]c2ccccc23)cc1	D2 antag 44
Cc1ccc(NC(=O)C(=O)Nc2ccc(C)cn2)nc1	none
COc1cccc(-n2cnnn2)c1	D2 antag 38
Cc1nc2sccn2c(=O)c1CCN1CCC(=C(c2ccccc2)c2ccc(F)cc2)CC1	D2 antag 73 (no result: D2 ag-2, D2 PAM-2)
CSc1ccc(OC2CCCCC2NS(=O)(=O)c2ccccc2)cc1 (stereo unspecified)	none
O=C(c1cccs1)N1CCCc2cc(NS(=O)(=O)c3ccc(F)cc3)ccc21	none (no result: D2 antag, D2 ag-2, D2 PAM-2)
CC(C)c1nc(C#N)c(NCCCn2ccnc2)o1	D2 antag 43.4
CCOC(=O)c1scc(-c2ccc(C)cc2)c1S(=O)(=O)Nc1cc(Cl)ccc1OC	none (no result: D2 antag, D2 ag-2, D2 PAM-2)
CCOc1ccc(CCNC(=O)c2cc3c(=O)oc4ccc(C)cc4c3s2)cc1OCC	none (no result: D2 antag, D2 ag-2, D2 PAM-2)
CCc1nn(CC(=O)N2CCN(c3cccc(C(F)(F)F)c3)CC2)c(=O)c2cccn12	none (no result: D2 antag, D2 ag-2, D2 PAM-2)
O=C(CN(CC1CCCO1)C(=O)CNS(=O)(=O)c1ccc(F)cc1)NCc1ccc(F)cc1 (stereo unspecified)	D2 antag 37
CC(C)OC(=O)C1C(=O)CC(C)(O)C(C(=O)OC(C)C)C1c1cccc(O)c1 (stereo unspecified)	D2 antag 32
CC1=C(c2ccc(C)c(C)c2)S(=O)(=O)N=C1N1CCC(C(=O)N2CCC(C)CC2)CC1	none (no result: D2 antag, D2 ag-2, D2 PAM-2)
Nn1c(SC/C=C/c2ccccc2)nnc1-c1ccncc1	D2 antag 38
CCC(C)c1ccccc1NC(=O)COC(=O)c1ccc2[nH]c3c(c2c1)CCCC3 (stereo unspecified)	D2 antag 71
N/C(=N\OC(=O)c1ccc(Cl)c(Cl)c1)c1cccnc1	D2 ag-2 inconclusive, D2 PAM-2 116.6
CCOC(=O)c1ccccc1NC(=O)C1CC(=O)N(C2CCCCC2)C1 (stereo unspecified)	D2 antag 41
CCCc1cc(=O)[nH]c(SCC(=O)N2CCN(c3ccccc3)CC2)n1	D2 antag 38.3
CCn1c(SCC(=O)Nc2ccc3c(c2)c2ccccc2n3CC)nnc1-c1ccco1	D2 antag 45.5
Cc1cc(=O)n(CC(=O)N2CCCc3ccccc32)c2c1c(C)nn2-c1cccc(F)c1	none (no result: D2 antag, D2 ag-1, D2 ag-2, D2 PAM-2)
CC(CC(=O)N1CCN(C(=O)c2ccccc2)CC1)c1ccccc1 (stereo unspecified)	D2 antag 38
CC(C)Oc1ccc(CNC(=O)C2CCN(C(=O)N3CCOc4ccc(Cl)cc43)CC2)cc1	none (no result: D2 antag, D2 ag-2, D2 PAM-2)
COC(=O)c1ccc(NC(=S)N(Cc2cccnc2)Cc2ccco2)cc1	none
Cc1ccc(C(C)C)c(OCCCN2CCc3ccccc3C2)c1	D2 antag 30
CC(C)N1CCc2c(sc(N)c2C#N)C1	none
COC(=O)CN1C(c2cccc(Cl)c2)=Nc2ccc(Cl)cc2C1c1ccccc1 (stereo unspecified)	none
O=[N+]([O-])c1c(Nc2ccc(O)cc2)cc(Cl)c2nonc12	D2 antag 37
Cc1ccc(NC(=O)CC2S/C(=N/N=C/c3ccco3)NC2=O)cc1Cl (stereo unspecified)	D2 antag 33
Cc1ccc(S(=O)(=O)N(CCc2ccccc2)CC(=O)Nc2ccc(Br)cc2)cc1	none (no result: D2 antag, D2 ag-1, D2 ag-2, D2 PAM-2)
Cc1ccccc1Nc1nc(-c2sc(NC(=O)c3cccc(Cl)c3)nc2C)cs1	D2 PAM-1 31 (no result: D2 ag-2, D2 PAM-2)
Cc1ccc(OCCCCn2cnc3ccccc32)c(C)c1	none
